Assay results from PubChem BioAssay.
Active and inactive are the calls of the source.

Key:
[1] = compounds binding Alexa647 anti-His antibody – biochemical, small-molecule microarray, 635 nm fluorescence, artefact control for SMM control protein annotation, primary screen (AID 1128); conditions: higher = more signal;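 note: score merges feature fluorescence with signal-to-noise for each printed compound spot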
[2] = test system: Human papillomavirus type 1a E7 protein (residues 1-88); test: HPV1a E7 small-molecule binders, primary screen, biochemical, small-molecule microarray, residues 1-88, 635 nm (AID 1129); conditions: small-molecule microarray binding, fluorescence 635 nm; higher = more signal
[3] = biological target: Focal adhesion kinase 1 (Homo sapiens) (UniProt Q05397); test: PTK2 protein binding on printed compound slides – biochemical, small-molecule microarray, 635/667 nm fluorescence, BSA, DTT, primary screen (AID 1130); conditions: 635 nm fluorescence, higher = more signal;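 note: composite of spot emission at 667 nm and signal to noise over triplicate slides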
[4] = test system: Fibrinogen (Alexa647-labelled); test: Alexa647-fibrinogen binding to printed small molecules – biochemical, small-molecule microarray, 635/667 nm fluorescence, artefact control for SMM control-protein annotation, profiling panel (AID 1131); conditions: fibrinogen-A647 binding fluorescence, higher = more signal;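 note: z-score merges 667 nm fluorescence with per-spot signal-to-noise over triplicate slides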
[5] = biological target: Follistatin (Homo sapiens) (UniProt P19883); test: FST protein binding to printed compounds – biochemical, small-molecule microarray, 635/667 nm fluorescence, primary screen (AID 1132); conditions: 635 nm fluorescence, higher = more signal
[6] = biological target: Fibroblast growth factor 2 (Homo sapiens) (UniProt P09038); test: basic fibroblast growth factor binding to printed compounds – biochemical, small-molecule microarray, 635/667 nm fluorescence, primary screen (AID 1133); conditions: FGF2, fluorescence 635/667, higher = more signal
[7] = JC-1 mitochondrial potential readout, lung cancer cells – cell-based, A549, JC-1 fluorescence, basal, 24 h, 100 nL, profiling panel (AID 1138); conditions: higher = more signal;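 note: A549 lung adenocarcinoma cells under basal conditions with no added stimulus; test concentration not given here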
Lefty1 = Lefty1 protein binding to printed compounds – biochemical, small-molecule microarray, 635/667 nm fluorescence, primary screen (AID 1139); conditions: fluorescence 635/667, higher = more signal
[8] = test system: wheat germ agglutinin (Triticum aestivum), Alexa647-labelled; test: Alexa647-WGA lectin binding to printed small molecules – biochemical, small-molecule microarray, 635/667 nm fluorescence, artefact control for SMM control-protein annotation, profiling panel (AID 1140); conditions: WGA-A647 binding, 635 nm fluorescence, higher = more signal;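 note: score merges 667 nm feature emission with signal to noise over triplicate slides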
[9] = biological target: Luciferin 4-monooxygenase (Photinus pyralis) (UniProt P08659); test: inhibition of purified Photinus pyralis luciferase – biochemical, luminescence, purified enzyme, 2006 set, primary screen (AID 1141); conditions: purified firefly luciferase, SteadyGlo luminescence, 30 min; higher = more signal, called active from +8 up or from −8 down;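 note: cell-free assay with purified firefly luciferase at 100 ng per well in PBS; test concentration not given here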
Chain of Luciferin 4-monooxygenase (Photinus pyralis) (P08659 whole entry, looked up): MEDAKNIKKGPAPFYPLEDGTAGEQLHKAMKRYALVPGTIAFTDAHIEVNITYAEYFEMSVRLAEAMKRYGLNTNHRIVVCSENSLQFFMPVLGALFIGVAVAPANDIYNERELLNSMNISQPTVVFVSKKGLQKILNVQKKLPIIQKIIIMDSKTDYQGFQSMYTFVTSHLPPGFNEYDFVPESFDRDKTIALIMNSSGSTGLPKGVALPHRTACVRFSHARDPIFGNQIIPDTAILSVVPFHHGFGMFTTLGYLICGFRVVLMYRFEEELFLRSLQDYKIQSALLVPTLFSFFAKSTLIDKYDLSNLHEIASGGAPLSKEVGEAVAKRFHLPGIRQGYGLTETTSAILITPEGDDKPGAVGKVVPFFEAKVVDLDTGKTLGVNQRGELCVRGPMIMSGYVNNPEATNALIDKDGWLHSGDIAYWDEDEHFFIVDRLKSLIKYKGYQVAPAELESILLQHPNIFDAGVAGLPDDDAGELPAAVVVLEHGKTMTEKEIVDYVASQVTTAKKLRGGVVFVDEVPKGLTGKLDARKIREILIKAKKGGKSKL

Chain of Follistatin (Homo sapiens) (P19883 whole entry, looked up): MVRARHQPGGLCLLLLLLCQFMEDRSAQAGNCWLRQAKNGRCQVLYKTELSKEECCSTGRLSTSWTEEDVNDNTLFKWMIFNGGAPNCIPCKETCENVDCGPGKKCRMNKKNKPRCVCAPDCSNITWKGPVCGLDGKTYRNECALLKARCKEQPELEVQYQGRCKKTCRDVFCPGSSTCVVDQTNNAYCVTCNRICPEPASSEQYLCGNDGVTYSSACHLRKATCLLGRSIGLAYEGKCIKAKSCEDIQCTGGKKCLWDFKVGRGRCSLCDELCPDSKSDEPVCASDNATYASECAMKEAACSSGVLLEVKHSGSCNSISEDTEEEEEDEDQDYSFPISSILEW
Chain of Fibroblast growth factor 2 (Homo sapiens) (P09038 whole entry, looked up): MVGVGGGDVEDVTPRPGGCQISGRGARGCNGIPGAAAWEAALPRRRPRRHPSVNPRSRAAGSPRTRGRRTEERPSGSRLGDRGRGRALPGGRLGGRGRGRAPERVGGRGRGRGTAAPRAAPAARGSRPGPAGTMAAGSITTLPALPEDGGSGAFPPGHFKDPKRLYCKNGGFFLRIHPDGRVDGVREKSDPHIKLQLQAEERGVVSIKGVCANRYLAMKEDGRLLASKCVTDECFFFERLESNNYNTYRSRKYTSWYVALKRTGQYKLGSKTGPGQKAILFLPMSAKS
Chain of Focal adhesion kinase 1 (Homo sapiens) (Q05397 whole entry, looked up): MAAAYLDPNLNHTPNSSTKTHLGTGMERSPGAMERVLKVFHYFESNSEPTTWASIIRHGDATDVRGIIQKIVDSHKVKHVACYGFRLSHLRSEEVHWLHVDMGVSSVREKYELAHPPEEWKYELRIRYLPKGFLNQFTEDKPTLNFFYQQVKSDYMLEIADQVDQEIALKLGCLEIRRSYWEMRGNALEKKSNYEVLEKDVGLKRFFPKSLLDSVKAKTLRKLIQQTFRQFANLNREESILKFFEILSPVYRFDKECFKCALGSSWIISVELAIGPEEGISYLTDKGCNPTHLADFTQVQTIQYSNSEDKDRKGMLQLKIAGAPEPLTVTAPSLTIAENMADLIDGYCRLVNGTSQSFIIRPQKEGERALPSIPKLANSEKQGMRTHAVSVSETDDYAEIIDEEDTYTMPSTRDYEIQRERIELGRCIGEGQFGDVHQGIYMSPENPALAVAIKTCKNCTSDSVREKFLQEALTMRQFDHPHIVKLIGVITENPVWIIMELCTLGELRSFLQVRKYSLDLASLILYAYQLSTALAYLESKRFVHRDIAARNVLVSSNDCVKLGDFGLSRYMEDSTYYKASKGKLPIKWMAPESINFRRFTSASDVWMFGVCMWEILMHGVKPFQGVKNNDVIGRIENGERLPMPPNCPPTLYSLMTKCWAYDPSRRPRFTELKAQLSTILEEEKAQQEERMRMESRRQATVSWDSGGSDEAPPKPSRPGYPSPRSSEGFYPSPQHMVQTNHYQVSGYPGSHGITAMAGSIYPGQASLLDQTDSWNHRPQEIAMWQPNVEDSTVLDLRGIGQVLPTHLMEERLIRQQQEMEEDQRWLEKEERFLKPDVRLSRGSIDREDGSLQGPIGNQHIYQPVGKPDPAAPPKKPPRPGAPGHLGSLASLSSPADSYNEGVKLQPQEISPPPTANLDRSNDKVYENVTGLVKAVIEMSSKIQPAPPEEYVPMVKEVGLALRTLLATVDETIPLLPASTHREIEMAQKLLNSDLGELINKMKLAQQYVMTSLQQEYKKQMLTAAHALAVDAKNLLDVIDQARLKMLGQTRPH

SMILES | composite z-score [1] | composite z-score [2] | composite z-score [3] | composite z-score [4] | composite z-score [5] | composite z-score [6] | z-score [7] | composite z-score (Lefty1) | composite z-score [8] | z-score [9]
C=CCC(OC(C)=O)[C@@H]1[C@@H](N(Cc2cccc3ccccc23)C(=O)c2ccc(-c3ccccc3)cc2)c2cc(OCCCO)ccc2N1C(=O)c1ccc2ccccc2n1 (stereo not given in full) | 0.112 | 0.263 | 0.0785 | 0.677 | 0.537 | -0.0329 | -0.0419 | 0.752 | 0.922 | 0.222 (inactive)
C=CCC(OC(C)=O)[C@@H]1[C@@H](N(Cc2ccc(-c3cccc(C(F)(F)F)c3)o2)C(=O)Cc2ccc(F)cc2)c2cc(OCCCO)ccc2N1C(=O)c1ccc2ccccc2n1 (stereo not given in full) | -0.255 | -0.732 | -0.153 | -1.12 | 0.67 | -0.0898 | 0.898 | -0.286 | -0.375 | -0.1 (inactive)
COC(=O)[C@@]1(Cc2ccc(F)cc2)[C@H]2c3cc(C(=O)N(C)C)n(CCn4cc([N+](=O)[O-])nc4C)c3C[C@H]2CN1C(=O)c1ccccc1 | 1.07 | 1.11 | 1.45 | 0.835 | -0.394 | -0.776 | 0.608 | -1.07 | 0.288 | 0.984 (inactive)
COC(=O)c1ccc([C@H](NC(=O)c2ccccc2)[C@]2(C)C[C@H]2C2CCCCC2)cc1 | 0.494 | 1.18 | 0.591 | 0.707 | 0.412 | -0.639 | 0.85 | -0.41 | 1.21 | 1.51 (inactive)
CC(C)(C)N1CC=CC23O[C@@H]4/C=C\CCCOC(=O)C4[C@H]2C(=O)N(CCCCCCO)[C@@H]3C1=O (stereo not given in full) | 3.08 | -0.444 | -0.639 | -1.01 | -0.93 | -0.502 | 1.2 | -1.11 | 0.0119 | -0.854 (inactive)
CC(C)C[C@@H]1NC(=O)[C@@H]2C[C@H](C(=O)NCCCC[N+](C)(C)C)[C@H](c3ccc(O)cc3)N2C1=O | 2.63 | 0.643 | -0.133 | 0.354 | 1.42 | 1.76 | -0.694 | 1.67 | 0.479 | -0.948 (inactive)
COc1ccc(C#Cc2ccc3c(c2)[C@]2(C(=O)N3)[C@H](C(=O)Nc3nc4ccccc4s3)[C@H]3C(=O)O[C@H](c4ccccc4)[C@H](c4ccccc4)N3[C@@H]2c2ccc(OCCO)cc2)cc1 | 1.11 | 0.98 | 0.266 | 0.731 | 1.38 | 0.83 | -2.33 | 0.949 | 1.29 | -3.53 (inactive)
CCOC(=O)C1=CC[C@@H](c2ccccc2Cl)N(S(=O)(=O)c2ccc(C)cc2)[C@H]1c1cccc(OC)c1 | 0.413 | 1.05 | 0.1 | 0.737 | 0.176 | 0.0652 | 0.0495 | -0.0177 | 0.54 | 0.658 (inactive)
